Data taken from PubChem BioAssay (NCI).
This is part of a sample that, as a whole, favours compounds with a hit. Of some 83,000 tested, about 20% had one in any assay.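 Each cell line was grown in a 96-well plate and treated with one concentration of compound for 48 hours. Values below 10 were considered active.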 Values without a mark were called inactive. Calls of active or inactive are those of the source.

Legend:
Assay in all cases: NCI-60 one-dose screen, 48 h (100 = growth as untreated, 0 = no growth, -100 = all killed)
Conditions in all cases: 10 µM
HCT-15 colon = test system: HCT-15 colon
SNB-75 CNS = test system: SNB-75 CNS
SNB-19 CNS = test system: SNB-19 CNS
U251 CNS = test system: U251 CNS
PC-3 prostate = test system: PC-3 prostate
SK-MEL-5 melanoma = test system: SK-MEL-5 melanoma
UACC-62 melanoma = test system: UACC-62 melanoma
LOX IMVI melanoma = test system: LOX IMVI melanoma
SK-MEL-28 melanoma = test system: SK-MEL-28 melanoma
SK-MEL-2 melanoma = test system: SK-MEL-2 melanoma
SN12C renal = test system: SN12C renal
UO-31 renal = test system: UO-31 renal
ACHN renal = test system: ACHN renal
CAKI-1 renal = test system: CAKI-1 renal
A498 renal = test system: A498 renal
CCRF-CEM leukemia = test system: CCRF-CEM leukemia
MOLT-4 leukemia = test system: MOLT-4 leukemia
TK-10 renal = test system: TK-10 renal
EKVX NSCLC = test system: EKVX NSCLC

SMILES	growth (HCT-15 colon)	growth (SNB-75 CNS)	growth (SNB-19 CNS)	growth (U251 CNS)	growth (PC-3 prostate)	growth (SK-MEL-5 melanoma)	growth (UACC-62 melanoma)	growth (LOX IMVI melanoma)	growth (SK-MEL-28 melanoma)	growth (SK-MEL-2 melanoma)	growth (SN12C renal)	growth (UO-31 renal)	growth (ACHN renal)	growth (CAKI-1 renal)	growth (A498 renal)	growth (CCRF-CEM leukemia)	growth (MOLT-4 leukemia)	growth (TK-10 renal)	growth (EKVX NSCLC)
CCN(CC)CCn1c(=N)n(CC(O)c2ccc(Cl)c(Cl)c2)c2ccccc21 (centres undefined)	51.2%	71.8%	102%	69.7%	80.8%	55.6%	-30.5% (active)	76.1%	10.4%	96.8%	83.3%	64.3%	71.5%	75.4%	52.5%	78.9%	79.7%	–	–
C[n+]1c(/C=C/c2c[nH]c3ccccc23)ccc2ccccc21	90.7%	90.9%	68.4%	69.9%	52.1%	59.2%	54.2%	60.5%	–	83.9%	64.4%	60.5%	77.1%	88.8%	54.5%	43.4%	9.37% (active)	89.6%	–
Cc1ccc(S(=O)(=O)N2CCc3ccccc3CC2)cc1	78.4%	78.6%	68%	56.3%	36.4%	46.1%	74.1%	76.4%	94.6%	80.9%	85.3%	70.2%	85.5%	78.7%	87.4%	–	80.5%	74.2%	22%
OC(CNC1CCCC1)Cn1c2ccccc2c2ccccc21 (centres undefined)	-37.6% (active)	51.5%	33.8%	-34.5% (active)	27%	-61.6% (active)	-50.9% (active)	-75.9% (active)	-60% (active)	48.9%	50.7%	12.3%	15.1%	31.8%	58%	4.28% (active)	-13.9% (active)	29.2%	–
CC(C)c1ncc(CO)n1Cc1c(Cl)cccc1Cl	97.7%	91.6%	142%	101%	94.4%	100%	108%	104%	120%	101%	113%	90.1%	99.9%	100%	77.8%	–	101%	95%	–
NC(N)=NS(=O)(=O)c1ccc(Nc2ccc3nnc(-c4ccncc4)n3n2)cc1	100%	90.4%	94.3%	104%	107%	98.3%	97.1%	97.2%	107%	131%	94.6%	78.6%	101%	106%	95.5%	109%	101%	112%	–
O=C(Nc1cccc(Cl)c1)OCC(COC(=O)Nc1cccc(Cl)c1)(COC(=O)Nc1cccc(Cl)c1)[N+](=O)[O-]	22.6%	49.9%	42.8%	34.7%	24.1%	44.2%	31.9%	15.6%	51.1%	49.7%	–	30.9%	39.8%	49.8%	21.1%	21.4%	4.15% (active)	53.7%	28.3%
Cc1ccc(C(=O)O)c(N)c1C	99.7%	82.6%	107%	100%	94.6%	107%	103%	93.8%	122%	89.3%	106%	57.6%	103%	92.6%	108%	93.4%	93.6%	122%	–
COc1cc(C(=O)n2nc(N)c3c(C)cc(C)nc32)cc(OC)c1OC	33.2%	57.9%	98.4%	72.1%	81.2%	73.8%	80.5%	54%	–	30.3%	79.8%	84.7%	91.9%	76.7%	60.2%	57.6%	36%	98.3%	–
Cc1cc(Nc2cccc(F)c2)nc(NCc2ccccc2)n1	15.6%	50.5%	29.4%	11.7%	1.49% (active)	33.9%	16.7%	18.2%	43.9%	19.8%	16.7%	20.7%	17.1%	24.1%	24.4%	–	22.5%	35.7%	–
Cc1ccccc1C1=N[C@@H](Cc2ccccc2)C(=O)c2c(nc3ccccn23)N1	100%	70.8%	109%	100%	89.4%	103%	103%	91.7%	113%	115%	107%	80.6%	94.5%	88.9%	98.2%	105%	111%	–	–
O/N=C1\CCC2CCCCC2C1 (centres undefined)	99.6%	71%	98.5%	107%	97.1%	102%	106%	98.2%	108%	101%	113%	95.5%	97.3%	96.2%	103%	103%	98.6%	101%	–
O=C(N/N=c1/ccoc2cccnc12)N1CCN(c2ncccn2)CC1	24.9%	70.7%	35%	17.9%	26.2%	-36.8% (active)	7.9% (active)	18.1%	48.4%	11.8%	–	24.8%	25.1%	26%	45.3%	30.5%	8.23% (active)	27.4%	17.4%
O=c1[nH]c(=O)n(C2C[C@@H](O)[C@@H](CO)O2)cc1F (some centres undefined)	39%	20.3%	41.6%	34.2%	44%	-69% (active)	13.9%	14.1%	37.9%	57.3%	–	10.5%	–	31.6%	15.8%	29.1%	32.5%	35.5%	–
